Laboratory results: article PMC5540273 (PLoS ONE, 2017)

Experiments:
Details in all cases: concentration: 1 μM, replicates: in singlicate; n = 1
[1] = system: PAK4
[2] = system: PAK6
[3] = system: PAK7
[4] = system: T1, PCTK1
T1 construct: gene CDK16

[5] = system: T2, PCTK2
T2 construct: gene CDK17

[6] = system: T3, PCTK3
T3 construct: gene CDK18

[7] = system: PDGFRA
[8] = system: PDGFRB
[9] = system: PDPK1
[10] = system: PFTAIRE2
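Further: KINOMEscan kinase panel screen.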

SMILES	%Inh [1] [%]	%Inh [2] [%]	%Inh [3] [%]	%Inh [4] [%]	%Inh [5] [%]	%Inh [6] [%]	%Inh [7] [%]	%Inh [8] [%]	%Inh [9] [%]	%Inh [10] [%]
O=c1cc(N2CCOCC2)nc2n(Cc3cccc(Cl)c3Cl)c(C3CC3)nn12 [GSK2358994]	0	13	0	0	0	3	0	2	14	0
COc1cc2ncn(-c3cc(OCc4sccc4Cl)c(C(N)=O)s3)c2cc1OC [GSK448459]	0	6	0	4	0	13	25	76	0	0
O=C(NCCNc1ccnc(Nc2ccc(F)cc2)n1)c1cc2ccccc2s1 [GSK1379874]	0	0	0	0	0	0	0	26	0	17
CCc1ccnc(/C=C/c2n[nH]c3cc(Sc4ccccc4C(=O)NC)ccc23)c1	3	0	0	10	0	2	99.8	100	0	0
COC(=O)Nc1nc2cc(Oc3ccc(NC(=O)Nc4cc(F)ccc4F)cc3)ccc2[nH]1.Cl [GW701424]	0	0	12	0	0	23	98.9	100	0	0
